The source of these data is PubChem BioAssay AID904 (National Center for Advancing Translational Sciences (NCATS), 2007).

Each structure is given as a SMILES string. About 530 (0.96%) of roughly 55,000 compounds were called active. A call without a number means that no potency is given here. Inconclusive results (about 7%) are left out. The sample holds actives, similar compounds and a random draw of the others, so the mix is not that of the screen. Values without a mark were called inactive. The call rests on the fitted dose curve; in most records, active means well fitted cell-killing curve with a large enough effect; inconclusive means small, poorly fitted or top-dose-only effect; inactive means no such curve, though single readings can be large or run the other way.
Potency means the concentration at half of the fitted maximal effect.

The assay in a line: qHTS Screen for Compounds that Selectively Target Cancer Cells with p53 Mutations: Cytotoxicity of p53 Null Cells at the Nonpermissive Temperature. Further: nearly all actives have a fitted effect of over 50% in size. The following applies: H1299 p53-null (neo) cells, 39C, ATPlite viability, 24 h; series mostly up to 46.1 µM. A digest of the protocol: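 H1299 lung cancer cells, p53-null (H1299-neo) or expressing p53 A138V (H1299-p53A138V), were plated overnight at 37C, then exposed to compounds at up to 46 uM for 24 hr at 39C. Viability was read by ATP-based luminescence.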
For `CCOc1ccc(NC(=O)CN2CCN(CC(=O)Nc3ccc(OC)cc3)CC2)cc1`, the Potency entry was “inactive”. Turning to `CC(C)NC(=S)N1CCN(C(c2ccccc2)c2ccccc2)CC1`, the activity, negative = cell killing is 2.42% [at 1.84 µM].

As to `O=C(ON=C1CCN(S(=O)(=O)c2ccccc2)CC1)c1ccc(Cl)cc1`, the Potency entry was “inactive”. On the same count and under the same terms, in the case of `COc1ccccc1-c1cc(C(F)(F)F)nc(S(=O)(=O)CCCC(=O)Nc2cc(C)ccc2O)n1` it was 22.4 µM (active).

Consider `Cc1cc(C)c(/C=C/c2onc(C)c2S(=O)(=O)N2CCC(C(=O)Nc3ccc(Cl)cc3C)CC2)c(C)c1`, for which the Potency entry was “inactive”. On the same count and under the same terms, the result for `Cc1cc(C)cc(OC(C)C(=O)Nc2nc3c(s2)CCCC3)c1` (stereo not drawn) reads “inactive”; that for `Cc1c(Cl)cccc1NC(=O)c1noc2c1CCCC2`, “inactive”; that for `O=C(CSc1ccc(C(F)(F)F)cc1[N+](=O)[O-])NCCOc1ccccc1`, “inactive”. Still for that read-out and setting: the result for `CCOc1ccc(C(=O)/C=C/c2cn(CC(O)CN3CCCCCC3)c3ccccc23)cc1` (stereo not drawn) reads 12.6 µM (active). The same measure, in the same setting: in the case of `Cc1ccc(N(CC(=O)NCC(C)c2ccccc2)S(=O)(=O)N(C)C)cc1` (stereo not drawn) it was “inactive”. As to `COc1ccc(NC(=O)CC2C(=O)OCC3CCCCN32)cc1Cl` (stereo not drawn), the activity, negative = cell killing was 14% [at 1.84 µM]. Consider `CCOC(=O)/C(C#N)=C/c1ccc(N2CCN(Cc3ccccc3)CC2)cc1`, for which the activity, negative = cell killing was 2.74% [at 1.84 µM].

As for `CN(C(=O)c1c(Cl)cnn1C)C12CC3CC(CC(C3)C1)C2`, the activity, negative = cell killing was 17.1% [at 1.84 µM].

Take `CCOc1ccc(CNC(=O)C2CCN(c3nnc(-n4cccc4CNc4ccc(C)cc4)s3)CC2)cc1OC`: the Potency result was “inactive”. The same measure, in the same setting: in the case of `CCC(CC)c1nn2cc(-c3ccccc3)nc2s1` it was 7.94 µM (active). The same measure, in the same setting: the result for `CCc1ccccc1NC(=O)Cn1c(=O)n(-c2cccc(C)c2)c(=O)c2c1c1cc(OC)ccc1n2C` reads “inactive”; that for `O=C(CNS(=O)(=O)c1cccs1)N1CCN(c2ccccc2Cl)CC1`, “inactive”.

Turning to `CCCCOC(=O)/C(C#N)=C/c1ccc(-c2cccc(C(F)(F)F)c2)o1`, the Potency result is “inactive”.

As for `O=C(NCCc1ccc(Cl)cc1)c1ccc2nc(CCc3ccccc3)oc2c1`, the Potency entry is “inactive”.

On to `Cc1ccc(Nc2nnc(-c3ccc(C)c(S(=O)(=O)N4CCCCC4)c3)c3ccccc23)cc1`, for which the Potency result is “inactive”.

Consider `Cc1cc(C)cc(-n2c(SCC(=O)NCC3CCCO3)nc3c([nH]c4ccccc43)c2=O)c1` (stereo not drawn), for which the Potency result was “inactive”. The same measure, in the same setting: the result for `COc1ccc(OCCCn2c(C3CC(=O)N(c4ccc(F)cc4)C3)nc3ccccc32)cc1` (stereo not drawn) reads “inactive”.

Consider `COc1cc(Cl)c(C)cc1NC(=O)COC(=O)c1cc(SC)ccc1Cl`, for which the Potency result is “inactive”. Take `CCOC(=O)c1ccc(NC(=O)Cn2c(=O)cc(C)c3c(C)nn(-c4cccc(F)c4)c32)cc1`: the Potency result is “inactive”. On the same count and under the same terms, in the case of `CC1=CC(=C(C#N)c2nc3ccccc3s2)C=C(C)N1c1ccc(F)cc1F` it was “inactive”.

For `CCc1ccc(CNC(=O)c2cc3cc4ccc(OC)cc4nc3o2)cc1`, the Potency result is “inactive”. As for `CCC(C)NC(=O)Cn1c(=O)n(-c2ccc(Cl)cc2)c(=O)c2c3c(sc21)CCCC3` (stereo not drawn), the Potency result was “inactive”. Regarding `Cc1cc(C)cc(NC(=O)CSc2nc(=O)n(CCN3CCOCC3)c3c2CCC3)c1`, the Potency result is “inactive”.

On to `COc1ccc(-c2csc(NC(=O)COC(=O)Cc3ccc(Cl)cc3Cl)n2)cc1`, for which the Potency entry is “inactive”. Turning to `Cc1cccc(NC(=S)Nc2ccc3cn[nH]c3c2)c1`, the Potency result is “inactive”.

Regarding `Fc1ccc(Nc2nc(SCc3ccccc3Cl)nc3ccccc23)cc1`, the Potency result is “inactive”. Consider `COc1cccc(CNC(=O)Cn2c(=O)c3cccn3c3ccc(F)cc32)c1OC`, for which the Potency result was “inactive”. On the same count and under the same terms, in the case of `Cc1cc(C)cc(C(=O)N2CCN=C2SCc2ccc([N+](=O)[O-])cc2)c1` it was “inactive”. With `O=C(CN1C(=O)CCn2nc(-c3ccccc3)cc21)NCc1ccccc1`, the Potency result was “inactive”. Turning to `Cc1ccc(-c2cc(N)on2)cc1`, the activity, negative = cell killing is 9.86% [at 1.84 µM].

Regarding `CCc1ccccc1N(C)C(=O)C1CCCN(c2ncnc3onc(-c4ccc(F)cc4)c23)C1` (stereo not drawn), the Potency result is “inactive”.

Regarding `c1ccc(-c2noc(-c3cccs3)n2)nc1`, the Potency was 14.1 µM (active). For the molecule `Cc1ccc(-c2nnc(Nc3cccc(Br)c3)c3ccccc23)cc1S(=O)(=O)NCC1CCCO1` (stereo not drawn), the Potency result is “inactive”. `CN(Cc1ccccc1)C(=O)COC(=O)c1ccccc1Nc1ccccc1`: the activity, negative = cell killing was -8.55% [at 1.84 µM]. Take `O=C(Nc1ccc2c(c1)OCO2)c1cc(-c2cccc(Cl)c2)on1`: the Potency entry is “inactive”. Same read-out and setting: in the case of `Cc1cccc2nc(-c3ccc(Cl)s3)c(Nc3ccc4c(c3)OCCO4)n12` it was “inactive”. Regarding `CCn1c2ccccc2c2nnc(N3CCN(c4cc(C)ccc4C)CC3)nc21`, the Potency result was “inactive”. On to `CCN1CCN(C(=O)C2(NC(=O)Nc3cccc(F)c3)CCCCC2)CC1`, for which the Potency entry was “inactive”. On the same count and under the same terms, in the case of `O=C(/C=C/c1cn(CC(O)CN2CCc3ccccc32)c2ccccc12)c1ccc(Br)cc1` (stereo not drawn) it was “inactive”; in that of `CCOc1ccc(-c2nonc2NC(=O)c2oc3ccc(CC)cc3c2C)cc1`, “inactive”; in that of `COc1ccc(NC(=O)c2cc3cc(C)ccc3n2C)cc1`, “inactive”.

As to `Cc1ccc(OCCSc2nc(-c3cccs3)nc3cc(=O)[nH]n23)cc1Cl`, the Potency result is “inactive”. As to `C=CCn1c(SCC(N)=O)nnc1-c1cc2c(s1)CCC(CC)C2` (stereo not drawn), the Potency result was “inactive”.

With `CCN(C(=O)Cn1c(=O)nc(-c2ccccc2)c2cc(Cl)ccc21)c1cccc(C)c1`, the Potency was 12.6 µM (active).

Consider `O=C(Cn1ncc2c3ccccc3n(Cc3ccccc3)c2c1=O)NC1CCCCCC1`, for which the Potency result was “inactive”. The same measure, in the same setting: the result for `Cc1ccccc1CNC(=O)CSc1nnc(C)c2c(C)n(-c3ccccc3)nc12` reads “inactive”; that for `CCCCCCCCC(=O)NCCOc1ccccc1`, “inactive”; that for `Cc1ccc(CCNC(=O)c2ccc(CS(=O)(=O)Cc3cccc(C)c3)o2)cc1`, “inactive”. On the same count and under the same terms, the result for `COc1ccc(-c2cc(C(=O)Nc3sc4c(c3C(N)=O)CCCC4)no2)cc1` reads “inactive”; that for `COc1cccc(Nc2nc3ccccc3c3nncn23)c1`, “inactive”. Same read-out and setting: the result for `CCC1CCCCN1C(=S)Nc1ccc(SC(F)F)cc1` (stereo not drawn) reads “inactive”. On to `Cc1ccc(S(=O)(=O)N2CCN(CC(=O)N/N=C/c3cc([N+](=O)[O-])ccc3Cl)CC2)cc1`, for which the Potency entry is “inactive”.

Regarding `CCC(C(=O)Nc1cccc(-c2nc3cccnc3s2)c1C)c1ccccc1` (stereo not drawn), the Potency entry was “inactive”. Turning to `Cc1ccc(NC(=O)CN2C(=O)CC(C)Sc3ccccc32)c(C)c1` (stereo not drawn), the Potency result is “inactive”. As to `COc1cc(OC)c(C(=O)Nc2ccccc2-c2ccccc2)cc1OC`, the activity, negative = cell killing was 18.9% [at 1.84 µM].

For the molecule `Clc1ccc(-n2nnnc2-c2cnc(-c3ccccn3)nc2-c2cccs2)cc1`, the Potency result is “inactive”. The same measure, in the same setting: the result for `CC(=O)Nc1ccc(S(=O)(=O)N2CCN(c3ccc([N+](=O)[O-])c(NCCN4CCOCC4)c3)CC2)cc1` reads “inactive”; that for `Cc1ccc(CNC(=O)CCc2c(C)nc3c(c(C)nn3-c3ccccc3)c2C)cc1`, “inactive”. As for `COc1ccccc1Nc1c2c(nc3ccc(NC(=O)/C=C/c4cc(OC)c(OC)c(OC)c4)cc13)CCCC2`, the Potency is 10 µM (active).

On to `COc1cc(Nc2nc(-c3ccc(OC)c(OC)c3)nc3ccccc23)cc(OC)c1`, for which the Potency is 14.1 µM (active). Still for that read-out and setting: the result for `CCCCN1CC(c2nc3ccccc3n2CCCCOc2ccc(C)cc2C)CC1=O` (stereo not drawn) reads “inactive”. On the same count and under the same terms, in the case of `COc1ccc(OC)c(-c2nc(C(N)=O)c3c(n2)n(-c2ccc4c(c2)OCO4)c(=O)n3C)c1` it was “inactive”.

For `Cc1cc(C)c(NC(=O)c2oc3ccccc3c2COc2ccccc2)c(C)c1`, the Potency result is “inactive”.

As to `O=S(=O)(NN=C1CCCCCCC1)c1ccc(Br)cc1`, the Potency entry was “inactive”.

For the molecule `CCOc1ccc(N(Cc2ccccc2)C(=O)c2nc(SCC)ncc2Cl)cc1`, the Potency result is “inactive”. On the same count and under the same terms, in the case of `O=C(NC1CCCCC1)c1ccc(Cn2c(SCc3ccccc3)nc3cccnc32)cc1` it was “inactive”. `O=C(COC(=O)c1cc2c(s1)CCCC2)NCc1ccccc1Cl`: the Potency result is “inactive”. `CCOC(=O)CSC1=Nc2ccccc2C2=NC(CCC(=O)NCc3ccc(F)cc3)C(=O)N12` (stereo not drawn): the Potency result is “inactive”. Still for that read-out and setting: the result for `Cc1ccc(NC(=O)C(=O)NCc2ccc(/C=N/NC(=O)c3c(C)nc4cc(C)ccn34)o2)cc1` reads “inactive”. As for `O=C(Cc1cccs1)Nc1nnc(SCc2ccc(F)cc2)s1`, the Potency entry was “inactive”. Turning to `Cc1c(NC(=O)c2cc(-c3ccc(Br)cc3)on2)c(=O)n(-c2ccccc2)n1C`, the Potency entry is “inactive”. Take `CCOC(=O)c1nc(Nc2ccc(C(=O)OC)cc2)c2ccccc2n1`: the Potency result is “inactive”. For `Cc1ccc(Nc2c(-c3ccc(C)cc3)nc3cnccn23)cc1`, the Potency entry is “inactive”. The same measure, in the same setting: in the case of `CCOc1ccc(NC(=O)Cn2cc(C(=O)c3ccc(C)cc3)c(=O)c3cc4c(cc32)OCCO4)cc1` it was “inactive”. The same measure, in the same setting: the result for `Cc1ccc(NC(=O)c2nc(S(=O)(=O)Cc3cccc(C)c3)ncc2Cl)cc1` reads 22.4 µM (active); that for `CCc1nnc(SCC(=O)Nc2cc(OC)ccc2OC)nc1CC`, “inactive”. In the case of `COCCN(Cc1ccco1)C(=O)Cn1ncc2c([nH]c3ccccc32)c1=O`, the Potency result was “inactive”. As to `Cc1noc(COc2ccccc2OCc2onc(C)c2Cl)c1Cl`, the Potency entry was “inactive”. On the same count and under the same terms, the result for `Cc1ccc(CN(C(=O)COc2ccc(Cl)cc2C)C2CCS(=O)(=O)C2)o1` (stereo not drawn) reads “inactive”.

Consider `O=C(N/N=C/c1cccc([N+](=O)[O-])c1)C1CC(=O)N(c2ccc(Br)cc2)C1` (stereo not drawn), for which the Potency result was “inactive”. On to `O=C1N(c2ccc(Cl)cc2)C(c2ccc(Cl)cc2)N2CCCN12` (stereo not drawn), for which the activity, negative = cell killing is -0.885% [at 1.84 µM]. Regarding `COc1cccc2c1cc1c(=O)n(CC(=O)N3CCN(c4cccc(Cl)c4)CC3)nc(C)n12`, the Potency entry was “inactive”. For `CCc1ccccc1N1CC(c2nc3ccccc3n2CCCCOc2ccccc2)CC1=O` (stereo not drawn), the Potency was 20 µM (active). On to `Cc1nn(-c2ccccc2)c(Cl)c1/C=C/C(=O)c1ccc(O)cc1`, for which the Potency result was “inactive”. On to `COc1ccc(Cl)cc1NC(=O)CNc1ccccc1F`, for which the activity, negative = cell killing was 28.8% [at 1.84 µM]. Regarding `O=C(Nc1cc(C(F)(F)F)ccc1Cl)C(=O)N1CCCCC1`, the activity, negative = cell killing is -3.07% [at 1.84 µM].

Turning to `CSc1nc(Nc2ccc(F)cc2)cc(-c2ccccc2)n1`, the Potency is 15.8 µM (active). With `O=C(O)c1ccc(CSc2nc3cccnc3n2Cc2cccc(F)c2)cc1`, the Potency result was “inactive”.
